Bioassay records deposited in PubChem BioAssay by National Center for Advancing Translational Sciences (NCATS).
Sm TGR inh: S. mansoni TGR enzyme inhibition | Q962Y6 | purified TGR, DTNB reduction, TNB absorbance 405 nm | Potency, µM (series often up to 114 µM), inactives show at the highest dose activity change, negative = inhibition, usual class: inhibitors | 360,000 tested, 3% active | AID 485364; further: potency means the concentration at half of the fitted maximal effect; nearly all actives have a fitted effect of over 60% in size
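Kinetic colorimetric format: TGR-catalysed, NADPH-driven DTNB reduction monitored via TNB absorbance. Enzyme dispensed at 20 nM; compound exposure 15 min at room temperature before reaction start.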
Pf growth 96h: inhibits malaria parasite growth, 96 h; P. falciparum luciferase reporter growth, 96 h; Potency, µM (titrated, usually from 28.7 µM), for the others: top-dose activity change, negative = inhibition, usual class: inhibitors; 320,000 tested, 6.9% active; further: potency means the concentration at half of the fitted maximal effect
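Erythrocytes infected with luciferase-expressing P. falciparum were dispensed at 2% hematocrit and 0.05% parasitemia (final), then incubated with compounds 96 hours at 37 C in 5% CO2. Luminescence after detection reagent addition reported growth.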
Pf growth 48h: inhibits P. falciparum growth in the first generation, 48 h; P. falciparum luciferase growth in erythrocytes, 48 h; Potency, µM (doses to about 28.7 µM), for inactives: at the top dose activity change, negative = inhibition, usual class: inhibitors; 310,000 tested, 5.9% active; further: potency means the concentration at half of the fitted maximal effect
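Here the parasites carry a stable luciferase gene and grow inside erythrocytes in Albumax-based RPMI medium with compound for one erythrocytic cycle. Activity is scored as loss of luminescent signal.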
HCMV inh: blocks human cytomegalovirus replication; HFF cells, HCMV-luciferase reporter, 72 h; active compounds read low; activity change, negative = inhibition, % at 57.5 µM; 410,000 tested, 4.5% active; AID 1259415; in the data active means activity change below about -60%; inconclusive means no clear call, values can overlap the other calls; inactive means above about -39%
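After 16 h attachment at 37C, HFF cells received test compound and HCMV-luciferase (1 PFU/cell); reporter luminescence read 72 h later, data normalized against buffer-only and known inhibitor Salinomycin.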
FBPA Giardia inh: blocks Giardia fructose-bisphosphate aldolase activity; A8B2U2; purified Giardia FBPA; Potency, µM (series often up to 59.6 µM), for inactives: at the top dose activity, negative = inhibition, most hits filed as inhibitors; 290,000 tested, 0.71% active; AID 2451; further: potency means the concentration at half of the fitted maximal effect; nearly all actives have a fitted effect of over 55% in size
Target sequence (A8B2U2 whole entry, looked up): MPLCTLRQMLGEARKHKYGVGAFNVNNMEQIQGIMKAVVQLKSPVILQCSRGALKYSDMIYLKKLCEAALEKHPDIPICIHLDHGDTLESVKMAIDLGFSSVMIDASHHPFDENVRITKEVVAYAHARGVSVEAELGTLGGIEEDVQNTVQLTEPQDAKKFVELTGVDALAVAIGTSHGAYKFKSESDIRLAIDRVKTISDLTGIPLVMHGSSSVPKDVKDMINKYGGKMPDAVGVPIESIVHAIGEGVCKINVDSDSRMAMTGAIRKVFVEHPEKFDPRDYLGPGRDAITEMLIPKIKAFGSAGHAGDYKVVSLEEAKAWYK
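Giardia FBPA (40 nM reagent) was preincubated 10 min at RT with compound (up to 57.5 uM final), then substrate plus GAPDH/TPI/NAD/arsenate coupling system with diaphorase/resazurin was added; resorufin fluorescence (525/598 nm) was read after 20 min.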
* = called active by the depositor; ? = inconclusive; nt = not tested or not shown; [ ] = remark or other dose. Shown are actives, neighbours in structure and some others; about 14% of the full set was active somewhere. Unless noted, the call rests on the fitted dose curve; in most records, active means well fitted curve in the direction sought with a large enough effect; inconclusive means small, poorly fitted or top-dose-only effect, or another doubt; inactive means no such curve, though single readings can be large; an effect the other way counts as inactive or inconclusive. On the % scale 0 is the no-effect control and ±100 the full control effect.

SMILES | Sm TGR inh | Pf growth 96h | Pf growth 48h | HCMV inh | FBPA Giardia inh
COCCCNc1nc(CC(C)C)nc2c1nnn2Cc1ccccc1 | 2% | -28% | ? | 30 | 7%
COc1ccccc1CNC(=O)CC(c1ccc(F)cc1)N1Cc2ccccc2C1=O (centres undefined) | 8% | nt | nt | -73* | nt
CC(C)N1CCN(C(=O)c2ccc(OC3CCN(CCc4ccccc4)CC3)cc2)CC1 | -3% | -22% | ? | -21 | nt
CCOC(=O)N1CCC(NC(=O)c2ccc3c(c2)N=C(C)c2c(C)ccc(C)c2S3)CC1 | -9% | ? | ? | -93* | -8%
N#CC(C#N)=Cc1cc2ccccc2nc1N1CCOCC1 | 7.1µM* | 16% | 6% | 84 | -1%
COc1cc(NC(=O)c2ccco2)c(OC)cc1NC(=O)c1cc(OC)c(OC)c(OC)c1 | -7% | 2.9µM* | ? | 55 | 2%
Cc1ccc(C(=O)N/C(=C\c2ccc(-c3cccc([N+](=O)[O-])c3)o2)C(=O)NCCCN(C)C)cc1 | 0% | ? | ? | -39 | -2%
Cc1c(C(=O)NCc2ccc(Cl)c(Cl)c2)sc(=O)n1Cc1ccc(C(=O)N(C)C)cc1 | nt | nt | nt | -69* | nt
Cc1cccc(C)c1NC(=O)C1CCN(S(C)(=O)=O)CC1 | 5% | ? | 6% | 34 | 8%
Cc1ccc(S(=O)(=O)Nc2cc(C(C(=O)OC(C)C)C(=O)C(F)(F)F)c(O)c3ccccc23)c(C)c1 (centres undefined) | -22% | 5.2µM* | 13µM* | -21 | -23%
COc1ccccc1C(=O)Nc1ccc(NC(=O)c2cccs2)cc1 | -1% | nt | nt | -25 | nt
COc1ccc(OC)c(N(CC(=O)NCCSCc2ccco2)S(=O)(=O)c2ccccc2)c1 | 45µM* | ? | ? | -29 | nt
CCc1ccc(O)c(CNCCNCc2cc(CC)ccc2O)c1 | 3% | 5.9µM* | 6.6µM* | ? | nt
N#Cc1ccccc1Cn1cc(C(=O)c2cccs2)c2ccccc21 | 16% | 0% | 15µM* | -81* | 1%
O=C(NCCN1CCOCC1)c1ccc(/C=C2\Sc3ccccc3N(Cc3ccccc3F)C2=O)cc1 | -2% | ? | ? | -35 | 5%
O=C(NC(=S)Nc1cccc(S(=O)(=O)NC2=NCCC2)c1)c1cc(-c2ccco2)nc2ccccc12 | 13µM* | ? | ? | -81* | -6%
CC(C)(C)OC(=O)N1CCC(c2c(C(=O)NCc3ccccn3)cnn2-c2ccccc2Cl)CC1 | 6% | nt | nt | ? | nt
c1ccc(N(c2ccccc2)c2nc(N3CCOCC3)nc(N3CCOCC3)n2)cc1 | 1%[11.4 µM] | nt | nt | nt | 2%
NC(=O)N/N=C/c1c(Sc2nnnn2-c2ccccc2)nc2ccccn2c1=O | 4µM* | ? | 4.7µM* | -73* | 6%
Cc1ccc(C2C(C(=O)c3cc4ccccc4o3)=C(O)C(=O)N2CCN2CCOCC2)o1 (centres undefined) | 22µM* | 4% | 3% | -28 | 0%
O=C(Nc1ccc2nc(SCC(=O)N3CCOCC3)sc2c1)c1ccc(Br)cc1 | -3% | nt | nt | -4 | nt
O=C(CCc1nnc(Cc2ccc3c(c2)OCO3)o1)NCc1nc2ccccc2s1 | 28µM* | ? | 1% | 51 | 1%
CN1CCN(Cc2nc3ccccc3c(=O)[nH]2)CC1 | 1% | nt | 6% | 2 | -11%
O=C(Nc1ccc2[nH]c(=O)[nH]c2c1)c1ccc([N+](=O)[O-])o1 | 40µM* | 12µM* | ? | 0 | nt
CCCNC(=O)c1ccc(N2CCC3(CC2)CC(c2ccccc2)=NO3)c(NC(=O)c2ccccc2)c1 | -23% | 5.9µM* | ? | -10 | -3%
SMILES | Sm TGR inh | Pf growth 96h | Pf growth 48h | HCMV inh | FBPA Giardia inh
O=c1c2ccccc2sc2nc(C3CCCCC3)n(Cc3ccco3)c(=O)c12 | 10µM* | 6.6µM* | 1.7µM* | -28 | -12%
CCNC(=O)C1(C)CCCN1Cc1ccccc1Cl (centres undefined) | nt | nt | nt | -7 | nt
O=C(COC(=O)c1ccccn1)Nc1ccc2c(c1)OCO2 | nt | ? | 10% | -35 | -11%
COc1ccc(Cl)cc1NC(=S)Nc1cccnc1 | 13µM* | -21% | -11% | -5 | -7%
COc1ccc2c(=O)c(C(=O)NCCc3ccc(OC)c(OC)c3)c[nH]c2c1 | -12% | ? | 10µM* | -4 | -10%
CCCCc1cc(=O)oc2cc(OC(C)C(=O)NCCN3CCOCC3)c(Cl)cc12 (centres undefined) | -7% | ? | -9% | -9 | 4%
CN=CC1=C(O)c2ccccc2C1=O | -17% | -20% | 30% | 22 | 0%
Cc1ccc(-c2nc(S(=O)(=O)c3ccc(Cl)cc3)c(N3CCCCC3)o2)cc1 | 3% | nt | nt | 15 | nt
CCOC(=O)C1CCN(C(=O)COC(=O)c2ccc([N+](=O)[O-])o2)CC1 | ? | 12µM* | ? | ? | nt
NC(=O)c1cc[n+](CC2=C(C(=O)O)N3C(=O)[C@@H](NC(=O)[C@H](c4ccccc4)S(=O)(=O)[O-])[C@@H]3SC2)cc1 | nt | ? | ? | nt | -26%[21.7 µM]
OCCC1CN(Cc2ccc3cc(Cl)ccc3n2)CCN1Cc1ccsc1 (centres undefined) | 35µM* | 5.2µM* | ? | -30 | -15%
CCOC(=O)c1ccc(N2C(=O)C3CCCN3C2=S)cc1 (centres undefined) | 9% | ? | ? | 0 | nt
CCCN(C(=O)c1cc(-c2ccco2)nc2ccccc12)c1c(N)n(Cc2ccccc2)c(=O)[nH]c1=O | 8.9µM* | ? | ? | -17 | nt
O=C(NC(=S)Nc1ccc(S(=O)(=O)Nc2nccs2)cc1)c1ccc(Br)o1 | -27% | ? | 12% | -1 | -20%
Cc1ccc(-n2nnnc2Sc2nc([N+](=O)[O-])nn2C)cc1 | -21% | 20% | 4.1µM* | -9 | -20%
Clc1ccc(Nc2nc(-c3ccccc3)c3cc(Cl)ccc3n2)cc1 | 0% | nt | nt | -61* | nt
C=C(C)COc1ccc(-c2ncncc2Oc2ccc(OC)cc2)c(O)c1 | -1% | nt | 3.7µM* | 0 | -7%
NC(=O)C1CCCN(C(=O)c2ccc3c(c2)NC(=O)CS3)C1 (centres undefined) | 5% | ? | ? | -8 | nt
O=C1CSc2ccc(C(=O)O)cc2N1 | 3% | 12µM* | 3% | 6 | 1%
Cc1ccc(O)c(-c2cc(C(=O)Nc3cccnc3)[nH]n2)c1 | 1% | 2.9µM* | 3.7µM* | 53 | 3%
Cc1cc(OCC(=O)NCC2CCC(C(=O)O)CC2)c2c(C)c(C)c(=O)oc2c1 (centres undefined) | 9% | ? | 0% | 10 | 8%
c1ccc(CSc2nnc3c4ccccc4c4ccccc4c3n2)cc1 | 1% | 64% | 3% | nt | -16%
CCCCCn1c(=O)[nH]c2cc(C(=O)NCc3ccc4c(c3)OCO4)ccc2c1=O | 16% | ? | 46% | ? | 8%
O=C(CSc1nnc(-c2cccs2)n1-c1ccccc1)NCc1ccc2c(c1)OCO2 | 4% | nt | -13% | ? | 3%
S=C(Nc1ccc(Br)cc1Cl)N1CCCC1 | 5% | 2.1µM* | -3% | 66 | nt
CCCOc1cc(NCc2ccccc2)c2ncn(C(C)C)c2c1 | 3% | 2.6µM* | 8.3µM* | 16 | nt
COc1cccc(Nc2sc(C(=O)c3ccc4c(c3)OCO4)c(N)c2S(=O)(=O)c2ccccc2)c1 | 3% | nt | nt | -18 | nt
